# Source: PubChem BioAssay (ICCB-Longwood Screening Facility, Harvard Medical School)
# This excerpt belongs to a sample that is enriched for hits.
# VACV E9 pol inh – vaccinia E9 polymerase processive synthesis inhibition; 46,000 compounds, 0.94% hits; in vitro processive DNA synthesis, absorbance read-out; stronger effect = lower value; normalized absorbance, % (no concentration beside the values); in the data active = normalized absorbance mostly below about 85%, no sharp cut-off; inactive = mostly above about 86%
# Numbers stand for hits; . = inactive.
SMILES,VACV E9 pol inh
O=C(Nc1cccc(Cl)c1)n1ncc2cc(Cl)ccc21,.
COc1cc(S(=O)(=O)N2CCCCC2)ccc1F,.
CCCC1CCC(c2ccc(C(N)=O)cc2)CC1 (stereo not given),.
COc1ccc(Nc2nc(N3CCN(CCO)CC3)nc3c2cnn3C)cc1Cl,38
Cc1ccc2c(c1)c(C)c(C)n2CC(O)CN1CCCCC1 (stereo not given),.
O=C(NO)c1cccc2c1-c1ccccc1/C2=N/O,.
COc1ccc2nc(C)cc(Nc3ccccc3)c2c1,81
C(=Nc1cccc(N=Cc2ccsc2)c1)c1ccsc1,.
Cc1cc(NCCNc2ccccc2)c2ccc3ccccc3c2n1,72
Cc1csc2c(N3CC(C)OC(C)C3)ncnc12 (stereo not given),.
CSc1ccc(Cl)c(C(=O)OCC(=O)N(C)c2ccccc2)c1,.
CC(C)(C)C(=O)Nc1ccc(O)c(-c2nc3ccccc3s2)c1,.
Cc1ccc(Nc2cc(C(=O)NCCC(C)C)c3ccccc3n2)cc1C,71
C=C1c2cccc(O)c2C(O)=C2C(=O)[C@]3(O)C(O)=C(C(N)=O)C(=O)[C@@H](N(C)C)[C@@H]3[C@@H](O)[C@H]12,55
NC(=O)Cn1cnc2sc3c(c2c1=O)CCC3,.
Cc1ccc(C(=O)Nc2nnc(-c3ccccc3)s2)cc1,.
CCOC(=O)CCC(=O)O[C@H]1[C@H](O[C@@H]2[C@@H](C)[C@H](O[C@H]3C[C@@](C)(OC)[C@@H](O)[C@H](C)O3)[C@@H](C)C(=O)O[C@H](CC)[C@@](C)(O)[C@H](O)[C@@H](C)C(=O)[C@H](C)C[C@@]2(C)O)O[C@H](C)C[C@@H]1N(C)C,.
COC(=O)[C@@]1(O)CC2OC1(C)n1c3ccccc3c3c4c(c5c6ccccc6n2c5c31)C(=O)NC4 (stereo not given in full),.
O=C(O)CCC(=O)Nc1cccc(-c2nc3ccccc3[nH]2)c1,.
O=C(O)Cc1csc2nc(-c3ccccc3)cn12,.
CN1CCN(c2ccc(Nc3ccnc4cc(Cl)ccc34)cc2Cl)CC1,.
CC[C@H](C)[C@H](N)C(=O)N[C@@H](CC(N)=O)C(=O)N[C@@H](CC(C)C)C(=O)N[C@@H](CCCCN)C(=O)N[C@@H](C)C(=O)N[C@@H](CC(C)C)C(=O)N[C@@H](C)C(=O)N[C@@H](C)C(=O)N[C@@H](CC(C)C)C(=O)N[C@@H](C)C(=O)N[C@@H](CCCN)C(=O)N[C@@H](C)C(=O)N[C@@H](CC(C)C)C(=O)N[C@@H](CC(C)C)C(N)=O,45
CSC1=NC(=O)/C(=C\c2cccc3ccccc23)S1,73
O=C(CSc1nnc2sc3ccccc3n12)c1cccs1,.
Cc1ccccc1CNCCc1c[nH]c2ccccc12,.
SMILES,VACV E9 pol inh
O=C(NCc1ccc(Cl)cc1)c1cc2sccc2n1Cc1ccc(F)cc1,.
CCCOc1ccc2oc(=O)c3c(c2c1)CCCN3C(=O)CN(C)c1ccc(C)cc1,.
CC(O)c1cc(-c2ccc(Cl)cc2Cl)no1 (stereo not given),.
O=C(O)/C=C/c1ccc(-c2cccc(C(F)(F)F)c2)o1,.
CCOC(=O)c1c(C)n(Cc2ccccc2)c2ccc(OC(C)=O)cc12,.
CN(C)c1ccc(C(O)c2nc3ccccc3n2Cc2ccccc2)cc1 (stereo not given),.
Clc1ccccc1CNCc1ccccc1,.
CC1CN(CC(O)COCCC23CC4CC(CC(C4)C2)C3)CC(C)O1 (stereo not given),.
O=c1[nH]c(-c2cccc(Cl)c2)nc2ccc(N3CCCC3)cc12,.
O=C(NCc1ccccc1Cl)C(Cc1ccccc1)n1cccc1 (stereo not given),.
S=c1[nH]c(-c2ccccc2)c(-c2ccccc2)o1,62
N/N=C/c1ccc(S(=O)(=O)c2ccc(Cl)cc2)cc1,.
COc1ccc(-c2cc(=NC(CC(C)C)C(=O)O)c3cc(C)ccc3o2)cc1 (stereo not given),.
CCN(CC)c1cc(-c2cccs2)nc(SCC(=O)c2cccs2)c1C#N,.
Cc1ccc(/C=C2/SC(=O)NC2=S)o1,75
O=C(NCCN1CCCC1)C1=Cc2sc3c(c2CS1)CCCC3,74
Cc1c(C(=O)NCCN2CCOCC2)sc2nc(-c3ccccc3)cn12,.
Cc1cc(C)cc(NC(=O)Nc2nnc(N3CC(C)CC(C)C3)s2)c1 (stereo not given),.
O=C(CSc1ccc(Br)cc1)N1CCCCC1,.
O=C(CSc1oc(-c2ccccc2)nc1S(=O)(=O)c1ccc(Cl)cc1)NCC1CCCO1 (stereo not given),.
COc1cc2cc(C)nc(Cc3cccc4ccccc34)c2cc1OC,.
COC(=O)c1c(NC(=O)c2ccc(Cl)s2)sc2c1CCN(C(C)=O)C2,.
Cn1c(=N)n(CCOc2ccccc2Cl)c2ccccc21,.
Cc1nc(NCc2ccccn2)c2ccccc2n1,51
CCOC(=O)C1=C(C)OC2=C(C(=O)CC(C)(C)C2)C1c1ccc(CC)s1 (stereo not given),.
O=C1/C(=C/C2CCCO2)CC/C1=C\C1CCCO1 (stereo not given),14
O=C(/C=C/c1ccc(Br)o1)/C=C/c1ccc(Br)o1,49
COC(=O)c1ccc2c(c1)NC(=O)C1CCCN21 (stereo not given),.
